Screening data as filed in PubChem.
D1 PAM – potentiators of human D1 dopamine receptor | potentiation, % at 10 µM | actives 0.036% (n = 360,000) | P21728 | HEK293 TREx D1 cells, calcium flux, dopamine EC20 potentiation; in the data active = potentiation above about 30%; note: 0% is about no effect
D3 antag – D3 dopamine receptor (human) antagonism | actives 2.5% (n = 360,000) | max response, negative = inhibition, % | D3R cells, DiscoveRx beta-arrestin luminescence, antagonist mode; active compounds read low; in the data active = max response below about -50%; inconclusive = no clear call, values can overlap the other calls; note: % is set by controls: 0 for no effect and ±100 for the full control effect
Target sequence (P35462 whole entry, looked up): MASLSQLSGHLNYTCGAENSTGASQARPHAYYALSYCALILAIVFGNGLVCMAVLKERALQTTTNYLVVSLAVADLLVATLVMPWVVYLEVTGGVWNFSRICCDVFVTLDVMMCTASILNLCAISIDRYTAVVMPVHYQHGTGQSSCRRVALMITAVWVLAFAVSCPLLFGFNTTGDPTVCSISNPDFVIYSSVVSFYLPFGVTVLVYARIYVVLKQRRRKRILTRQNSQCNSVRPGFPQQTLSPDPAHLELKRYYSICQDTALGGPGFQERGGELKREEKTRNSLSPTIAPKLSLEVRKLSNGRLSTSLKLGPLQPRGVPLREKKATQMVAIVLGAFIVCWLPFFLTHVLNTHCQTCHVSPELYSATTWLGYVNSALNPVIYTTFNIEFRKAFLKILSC
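Cells plated overnight at 1500 cells/well, then exposed to library compounds with dopamine controls for 90 minutes at 37 degrees C. DiscoveRx reagent added for 30–60 minutes at room temperature; luminescence read, quantitative HTS format.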
D3 ag – activates the human D3 dopamine receptor; actives 0.58% (n = 410,000); max activation, %; D3R DiscoveRx beta-arrestin cells, luminescence, 90 min; in the data active = max activation above about 30%; note: 0% is about no effect
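Agonist-mode cell screen: cells plated at 1500/well and incubated overnight at 37 °C, then exposed to library compounds for 90 min at 37 °C. Detection reagent was added for 30–60 min at room temperature, and luminescence was read.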
D1 agonist – human D1 receptor agonism; AID 504660; actives 1% (n = 360,000); P21728; activation, % at 2 µM; HEK293 T-REx D1 cells, calcium flux, agonist mode; in the data active = activation above about 30%; note: 0% is about no effect
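Agonism was scored from calcium flux recorded over 180 s (1 read/s) after pintool compound addition, following a 10-cycle baseline. Cells were inducible force-coupled HEK293 TREx D1, plated overnight at 30 C and loaded with no-wash calcium dye.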
D1 antag – human D1 dopamine receptor antagonism; P21728; AID 504652; activity change, negative = inhibition, % at 10 µM; HEK293 TREx D1 cells, calcium flux, dopamine EC80; active compounds read low; actives 3.2% (n = 360,000); in the data active = activity change below about -30%; note: % is set by controls: 0 for no effect and ±100 for the full control effect
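Cells carrying a force-coupled, tetracycline-inducible human D1 receptor report calcium flux. Each well gets a 10 s baseline, compound with 180 s monitoring, then an EC80 dopamine stimulus with a second 180 s kinetic read.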
An asterisk follows results filed as active; ? = inconclusive; . = no result given. The list is not random: actives were taken first. Their share in the collection is about 6%.

SMILES | D1 PAM | D3 antag | D3 ag | D1 agonist | D1 antag
COc1ccc2nc3n(c(=O)c2c1)-c1ccc(Cl)cc1C(=O)NC3Cc1ccc(O)cc1 (configuration not stated) | . | 4.2 | 44.2* | . | .
CC(C)(C)c1ccc(OCC(O)CN2CCCC2)cc1 (configuration not stated) | -8.1 | 1.1 | -20.3 | 15.0 | 16.2
S=C(NCCc1ccccc1)Nc1ccc(Cl)cc1Cl | -5.2 | 5.9 | -0.9 | 13.0 | -32.6*
Cc1ccc(NC(=O)COC(=O)C2CSC3(C)CCC(=O)N23)cc1S(=O)(=O)N1CCOCC1 (configuration not stated) | -6.9 | 10.3 | 2.1 | 3.5 | -37.6*
Cc1ccc(C(=O)C(C)CN2CCCCC2)cc1 (configuration not stated) | . | . | -30.5 | . | .
CCc1nnc(NC(=O)CSc2nc3c([nH]c4ccccc43)c(=O)n2-c2ccc(Cl)cc2)s1 | -6.2 | . | 2.4 | 0.8 | -11.7
COc1ccc2c(c1)[nH]c1c(N3CCSCC3)ncnc12 | 5.2 | 70.4 | 30.3* | 20.0 | -14.2
CC(C)c1ccc2c(c1)C(N1CCN(C)CC1)Cc1cccnc1S2 (configuration not stated) | . | -104.3* | -14.6 | . | .
C/C(=N\O)c1ccc(Cl)c(Cl)c1 | -7.6 | -13.4 | -0.6 | 1.4 | -49.1*
O=C(/C=C/c1ccc2c(c1)OCO2)N1CCCCC1 | -1.9 | -0.3 | -3.1 | 1.8 | -30.3*
CCCCC(CC)CN=C(N)NC(N)=NCCCCCCN=C(N)NC(N)=NCC(CC)CCCC (configuration not stated) | 1.6 | 0.0 | -27.7 | 1.6 | -75.0*
CCc1ccc(-c2nc(CN3CCCC(C(=O)N4CCN(c5cc(Cl)ccc5C)CC4)C3)c(C)o2)cc1 (configuration not stated) | -1.9 | . | -2.7 | 3.5 | -8.5
O=c1c2cccnc2[nH]c(=S)n1CCCN1CCN(c2ccccc2F)CC1 | -6.0 | -54.6* | 6.8 | 2.4 | -14.4
Cc1ccc(COc2ccc3oc(-c4ccccc4)c(C(=O)O)c3c2)cc1 | 10.6 | . | 6.5 | -0.6 | -3.8
O=C(O)c1cccc(NC(=S)NC(=O)c2ccc(-c3ccccc3)cc2)c1 | 13.6 | 12.6 | 7.2 | 2.7 | -0.5
CSc1ncccc1C(=O)NC1CCN(Cc2ccccc2)CC1 | 0.6 | -60.0* | -11.8 | 5.1 | -7.8
COc1cc(SC)ccc1C(=O)Nc1cccc(S(=O)(=O)NC2=NCCCCC2)c1 | -5.7 | 19.9 | -1.3 | 10.6 | -37.7*
O=C(CN1CCCCC1)NC(=O)NC1CCCC1 | 1.9 | 0.7 | -3.7 | 2.3 | -0.7
O=C(c1ccccc1)c1ccc(C(=O)N2CCCC(C(F)(F)F)C2)cc1 (configuration not stated) | -6.2 | ? | 4.4 | 9.0 | -16.2
Cc1ccccc1NC(=O)Cn1nc(-c2ccccc2)nc(Cc2ccccc2)c1=O | -1.7 | . | 12.1 | -0.2 | 6.5
CC(CCc1ccccc1)NCC(O)COc1ccccc1 (configuration not stated) | -4.2 | -64.5* | -3.0 | 29.9 | 4.6
Cc1cccc(-c2cc3nc4c(c(N5CCOCC5)n3n2)CCCC4)c1 | -0.6 | 16.9 | 11.0 | 0.6 | -8.4
COc1nc(C)ccc1-c1noc(-c2ccccn2)n1 | -5.5 | -17.0 | -10.3 | -1.5 | -9.5
COc1cccc(NC(CNS(=O)(=O)c2ccc(Cl)cc2)c2ccccc2)c1 (configuration not stated) | -3.0 | . | -1.3 | 9.3 | -34.2*
C=CCN1C(=O)/C(=C/C=C2/N(CC)c3ccc(S(=O)(=O)N(C)C)cc3N2CC)SC1=S | -3.2 | -21.6 | 1.4 | 117.8* | 7.8
SMILES | D1 PAM | D3 antag | D3 ag | D1 agonist | D1 antag
Cc1cc(Cl)cc(C)c1OCCCCN1CCOCC1 | -7.5 | -57.5* | -15.7 | 2.0 | -14.8
CN(c1ccc(C(=O)N2CCOCC2)cc1[N+](=O)[O-])C1CCCCC1 | -3.5 | -60.3* | 1.0 | 3.8 | -3.0
O=C1CNC(=O)/C(=C\c2ccccc2)N1 | -0.5 | 8.2 | 1.3 | 1.8 | 4.4
Cc1cccc(-c2n[nH]c(=S)n2/N=C/C=C/c2ccco2)c1 | -5.3 | -97.6* | -10.0 | 2.5 | 13.8
COc1ccc(NC(=O)C2Cc3c(-c4cccc(NC(C)=O)c4)ccnc3O2)cn1 (configuration not stated) | . | -24.3 | -13.3 | . | .
COc1cccc(N2CCN(C(=O)c3cccc(-n4c(C)nc5cccnc54)c3)CC2)c1 | -1.2 | . | 18.0 | 0.9 | -10.7
COc1cc2ccccc2cc1C(=O)Nc1ccc(Cl)c(-c2nc3ccccc3o2)c1 | -2.2 | . | 4.7 | 6.9 | -17.6
O=S(=O)(Nc1ccc(N2CCCCC2)cc1)c1ccc(F)c(F)c1 | -3.3 | 8.6 | 2.8 | 58.0* | -7.7
Cc1cccc(C)c1NC(=O)N1CCC(n2c(=O)[nH]c3ccccc32)CC1 | . | 30.4 | -1.5 | 4.6 | -8.6
Cc1ccc(NC(=O)Cn2c(CCC(=O)O)ccc2-c2cccs2)cc1Cl | -14.7 | -4.3 | 15.8 | 2.4 | -68.9*
CCc1ccc2[nH]c(=O)c(C(c3nnnn3Cc3ccccc3)N3CCOCC3)cc2c1 (configuration not stated) | -3.5 | 10.1 | 3.8 | -0.4 | 1.4
Cc1nc(SCc2cc(=O)c3cccc(F)c3[nH]2)n[nH]1 | -4.5 | . | 6.2 | 2.0 | -5.6
Cc1ccc(-n2c3c(cc(-c4nc(-c5ccc(Cl)cc5)cs4)c2=O)C(=O)CC(C)(C)C3)cc1 | -0.7 | . | 0.5 | 1.0 | -19.4
CN(c1ccccc1)c1ccc(/C=C/[N+](=O)[O-])cc1 | -13.6 | -10.2 | -1.4 | 139.7* | -52.3*
Cc1occc1C(=O)Nc1cccc(C(=O)NCc2ccccc2)c1 | -15.8 | 1.0 | -0.9 | 6.0 | -39.6*
O=C(NCc1ccc(Cl)cc1)c1ccc(S(=O)(=O)N2CCCCC2)cc1 | -7.6 | -9.1 | 1.0 | 5.2 | 6.1
Brc1ccc(Nc2ncnc3[nH]ncc23)cc1 | -2.2 | -18.6 | 0.0 | 0.6 | -4.3
CC(CN1CCCCC1)OC(=O)c1ccc(Cl)cc1 (configuration not stated) | 5.8 | -55.9* | -17.6 | 2.6 | 9.4
COCc1cc(C)[nH]c(=O)c1C#N | 1.2 | -53.4* | -10.1 | 2.2 | 9.4
COc1ccc(OCCNC(=S)Nc2cccc3ccccc23)cc1 | -3.5 | 12.4 | -24.8 | 3.5 | -39.3*
O=C(Nc1ccc(F)cc1)Nc1nnc([C@@H]2C[C@H](O)[C@@H](CO)O2)s1 | . | -3.6 | 62.0* | . | .
CCCC(=O)Nc1ccc(NC(=O)CCc2ccccc2)cn1 | 1.3 | -56.0* | 5.7 | 1.4 | -5.3
Cc1ccc(Nc2cc(C)nc(-n3nc(C)cc3C)n2)cc1 | -1.4 | . | -9.7 | -0.2 | 4.9
Cc1ccc(Nc2nc(N)nc(CN3CCN(C)CC3)n2)cc1C | -3.7 | . | . | 2.6 | 11.5
